# Source: PubChem BioAssay (National Center for Advancing Translational Sciences (NCATS))
# mIDH1 inhibitor: qHTS for Inhibitors of mutant isocitrate dehydrogenase 1 (IDH1): qHTS. actives 0.093% (n = 390,000). Isocitrate dehydrogenase [NADP] cytoplasmic (Homo sapiens), O75874. AID 602179, 2012. Potency, µM (doses to about 76.6 µM), inactives show at the top dose activity change, negative = inhibition, most hits filed as inhibitors. IDH1-R132H enzyme, NADPH consumption, diaphorase/resazurin fluorescence; also: potency is read from the fitted curve at half-maximal effect; % is scaled to controls: 0 for no effect and ±100 for the full control effect; nearly all actives have a fitted effect of over 65% in size
#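 IDH1-R132H (0.5 ug/mL dispensed) in pH 7.5 Tris buffer was preincubated 30 min with compound, then given a substrate mix of 0.016 mM NADPH and 2 mM alpha-KG for 80 min at room temperature; remaining NADPH was read by diaphorase/resazurin fluorescence.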
# LDHA inh: qHTS assay for inhibitors of human lactate dehydrogenase; purified LDHA, NADH/diaphorase-resazurin fluorescence; stronger effect = lower value; L-lactate dehydrogenase A chain (Homo sapiens), P00338; activity change, % (values are at about 110 or 230 µM); AID 1347041, 2019; actives 0.15% (n = 480,000); in the data active = activity change below about -30%; inconclusive = mostly about -25% to -30%;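 also: plate controls were DMSO wells for no effect and wells without enzyme for full effect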
#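 LDH5 2 nM; NADH 0.06 mM, pyruvate 0.2 mM; 200 mM Tris pH 7.4, EDTA, Tween-20; 5 min RT. Detection: diaphorase 0.133 mg/mL + resazurin 37 µM, fluorescence ex540/em590 at 0 and 20 min; normalized to enzyme-free and DMSO wells.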
# GLP-1R inv ag: qHTS of GLP-1 Receptor Inverse Agonists (Inhibition Mode); AID 624417, 2012; Potency, µM (series often up to 38.3 µM), for inactives: at the highest dose activity change, negative = inhibition, actives largely listed as inhibitors; Glucagon-like peptide 1 receptor (Homo sapiens), P43220; HEK293 GLP-1R CRE-luciferase, luminescence, 24 h; GLP-1R form is constitutively active; actives 1.6% (n = 410,000); also: potency is read from the fitted curve at half-maximal effect; % is scaled to controls: 0 for no effect and ±100 for the full control effect; nearly all actives have a fitted effect of over 55% in size
#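 qHTS in 1536-well format: reporter HEK293 cells expressing constitutive GLP-1R activity in DMEM + 10% Nu serum, 24 hr with compounds at 37 deg C, luminescence read after 12 min with detection reagent.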
# GLP-1R agonist: qHTS of GLP-1 Receptor Agonists | Glucagon-like peptide 1 receptor (Homo sapiens), P43220 | HEK293 GLP-1R CRE-luciferase, luminescence, 4-6 h; cells express a hypersensitive GLP-1R form | Potency, µM (top dose mostly 45.6 µM), without a hit: at the highest dose activation, hits mostly activators | actives 0.007% (n = 380,000) | AID 624172, 2012; also: potency is read from the fitted curve at half-maximal effect; % of control where 0% means no effect
# PTHR1 agonist: qHTS for PTHR1 Agonists: Primary Screen; Parathyroid hormone/parathyroid hormone-related peptide receptor (Homo sapiens), Q03431; HEK293 GP2 PTHR1 cells, GloSensor cAMP luminescence, 1 h; Potency, µM (series often up to 115 µM), for the others: at the top dose activation, most hits filed as activators; actives 0.075% (n = 410,000); also: potency is read from the fitted curve at half-maximal effect; nearly all actives have a fitted effect of over 55% in size
# Target sequence (Q03431 whole entry, looked up): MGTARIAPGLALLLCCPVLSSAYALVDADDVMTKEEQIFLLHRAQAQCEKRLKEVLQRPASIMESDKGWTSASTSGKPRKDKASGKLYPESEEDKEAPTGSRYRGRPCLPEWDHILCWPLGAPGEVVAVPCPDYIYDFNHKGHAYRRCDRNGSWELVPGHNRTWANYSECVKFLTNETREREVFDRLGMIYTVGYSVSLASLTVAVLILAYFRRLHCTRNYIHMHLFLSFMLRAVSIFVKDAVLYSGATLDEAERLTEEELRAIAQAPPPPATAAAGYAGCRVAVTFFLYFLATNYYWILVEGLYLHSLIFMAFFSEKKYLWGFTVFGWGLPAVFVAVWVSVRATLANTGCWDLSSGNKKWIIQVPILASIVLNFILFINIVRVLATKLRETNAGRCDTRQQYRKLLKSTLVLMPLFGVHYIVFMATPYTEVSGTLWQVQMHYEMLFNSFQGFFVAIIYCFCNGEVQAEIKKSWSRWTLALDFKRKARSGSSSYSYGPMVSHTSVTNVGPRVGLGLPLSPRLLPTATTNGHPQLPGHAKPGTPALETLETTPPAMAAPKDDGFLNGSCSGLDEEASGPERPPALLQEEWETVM
#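 HEK-293-derived GP2 cells expressing PTHR1 and a GloSensor cAMP reporter, 3,000/well, plated overnight, given luciferin plus IBMX (each 0.5 mM as added) for 1 h at 37 °C, then compound for 1 h at 37 °C. Luminescence was read after 15 min at room temperature.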
# HEK293 tox: qHTS of GLP-1 Receptor Inverse Agonists: Cytotox Screen | HEK293 cAMP-luciferase reporter cells, luminescence, 24 h | Potency, µM (series often up to 38.3 µM), without a hit: at the highest dose activity change, negative = inhibition, hits mostly inhibitors | actives 0.13% (n = 410,000);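 also: loss of luciferase light is scored as toxicity; potency is read from the fitted curve at half-maximal effect; % is scaled to controls: 0 for no effect and ±100 for the full control effect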
#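 Quantitative HTS format, 1536 wells, 200 cells/uL seeded. Compounds: 23 nL, 24 h, 37 °C. Detection: luciferase reagent, luminescence at 12 min RT; decreased signal taken as cytotoxic.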
# * marks the source's active call; other numbers are inactive results; i = inactive; ? = inconclusive; . = no result shown; ! = a repeat was not active; [ ] = remark or other dose. An excerpt weighted towards active compounds, which were near 1.7% of everything screened. Unless noted, calls follow the shape of the dose curve; as a rule, active = well fitted curve in the direction sought with a large enough effect; inconclusive = small, poorly fitted or top-dose-only effect, or another doubt; inactive = no such curve, though single readings can be large; an effect the other way counts as inactive or inconclusive.
SMILES,mIDH1 inhibitor,LDHA inh,GLP-1R inv ag,GLP-1R agonist,PTHR1 agonist,HEK293 tox
CN(C)CCCNC(=S)N1CCC(C(=O)c2ccc(Cl)cc2)CC1,3%,1,2µM*,4%,-31%,7%
COc1cccc(-c2csc(N3CCN(CC(=O)NNC(=O)c4ccc(Br)cc4)CC3)n2)c1,-3%,-2,11µM*,-3%,-35%,4%
Cc1ccc(NC(=O)C(c2ccccc2)N(C)C)cc1Cl (stereo unspecified),5%,2,5µM*,4%,i,-10%
Cn1cc2c(C(F)F)cc(=O)n(CCC(=O)O)c2n1,.,3,.,.,.,.
O=C(NCCOc1ccccc1)c1ccccc1[N+](=O)[O-],-3%,-17,4%,4%,-22%,-8%
CCC(CC)NC(=O)Cn1nc(C)c2ccccc2c1=O,.,1,.,.,.,.
COc1ccccc1C(=O)Nc1nnc(-c2ccc3c(c2)CCCC3)o1,9%,1,?,-3%,-28%,11µM*
CCCCN(C(=O)c1ccc2c(c1)OCO2)c1ccccc1,-2%,-2,10µM*,12%,0%,5%
Cc1c(C#N)c(N)nc2c3c(sc12)NC(=O)CC3c1ccccc1 (stereo unspecified),8%,-31*!,84%,6%,i,-3%[1.53 µM]
COCCN=C1Sc2nc3c(C)cccc3cc2CN1Cc1ccco1,2%,-1,8.9µM*,3%,-7%[57.5 µM],-3%
O=C(NC1CCCCC1)N1CCN(C(c2ccccc2)c2ccccc2)CC1,-2%,4,4µM*,4%,?,18%
Cc1ccc(OCCOCCN2CCN(C)CC2)c([N+](=O)[O-])c1,3%,-46*,-20%,0%,-20%,-14%
O=C(CNc1cccc2ccccc12)N/N=C/c1ccc(OC(=O)/C=C/c2ccco2)cc1,4%,22,8.9µM*,0%,-10%,-19%
CNC(=O)c1c(NC(=O)c2ccc(S(=O)(=O)N3CCCc4ccccc43)cc2)sc2c1CCN(C)C2,-2%,-2,4.5µM*,14%,-1%,3%
O=C(/C=C/c1ccc(Cl)cc1Cl)Nc1cccc(S(=O)(=O)NC2=NCCC2)c1,-2%,2,?,0%,-54%,-5%
S=C1NCCc2ccccc2C1c1ccccc1 (stereo unspecified),4%,-7,11µM*,1%,-4%,?
COc1ccccc1C(=O)COC(=O)C1(C)CC1(Cl)Cl (stereo unspecified),2%,-6,10µM*,1%,-7%,10%
CC1CCN(C(=O)CSc2nnc(-c3ccccc3Cl)n2C2CCCC2)CC1,.,-6,.,.,.,.
COc1ccc(Cl)cc1NC(=O)CN(C)CC(=O)Nc1ccccc1-c1ccccc1,0%,-3,?,1%,-15%,?
COc1ccc(NC(=O)N2CCC(NS(=O)(=O)c3cc(Cl)ccc3OC)CC2)cc1,.,5,.,.,.,.
CN1CCN(CCCNC(=O)c2ccc(CSCc3cccc(Cl)c3)o2)CC1,-1%,-11,10µM*,22%,i,-16%
CNc1nc(-c2ccc3c(c2)CCN3C(=O)CC(C)(C)C)c(C)s1,6%,1,?,-2%,16%,0%
Cc1ccc(Nc2nc(N)c3ccccc3n2)cc1C,14%,-2,7.1µM*,-1%,-42%,3%
Cc1cc(S(=O)(=O)NC[C@H]2O[C@@H](n3ccc(N)nc3=O)[C@H](O)[C@@H]2O)c(C)s1,0%,-31*,-15%,-3%,-22%,1%
O=C(Oc1ccccc1)C1C2CCCC1C2c1ccccc1 (stereo unspecified),.,-5,.,.,.,.
SMILES,mIDH1 inhibitor,LDHA inh,GLP-1R inv ag,GLP-1R agonist,PTHR1 agonist,HEK293 tox
Cc1ccc(CNC(=S)NCc2ccc(F)cc2)cc1,.,-5,.,.,.,.
Cc1ccc(S(=O)(=O)Cc2ccccc2F)cc1,.,1,.,.,.,.
Cc1ccc(S(=O)(=O)N2CCN(c3ccc([N+](=O)[O-])c4cccnc34)CC2)cc1,9%,-31*!,74%,13%,-9%,-19%
Cc1cc(N/N=C/c2cccc(Cl)c2)nc(NCc2ccccc2)n1,2%,-3,11µM*,1%,-19%,?
COc1cccc(OCc2cc(C(=O)N(C)Cc3nc4ccccc4[nH]3)no2)c1,16%,-2,?,10%,-27%,1%
CCOc1ccc(N2CC(O)Cn3c2nc2c3c(=O)n(CCCc3ccccc3)c(=O)n2C)cc1 (stereo unspecified),0%,-3,5.6µM*,2%,i,-33%
COc1cccc(/C=N/Nc2nc(Nc3ccccc3)nc(-n3nc(C)cc3C)n2)c1O,4%,5,?,-17%,-12%,?
CCCOc1cccc(C(=O)Nc2ccc(-c3cc4ccccc4oc3=O)c(C)c2)c1,30%,-3,4µM*,.,-19%,13%
CC(=O)OCCn1c(C)[n+](CCOC(C)=O)c2cc(Cl)c(Cl)cc21,3%,-16,4%,5%,-17%,6%
C/C(=N\NC(=S)NCc1ccccc1)c1ccc2c(c1)OCCO2,-3%,-1,10µM*,?,-28%,?
O=C(NCC1CCCO1)C(c1cccs1)N(C(=O)c1ccc(-c2ccccc2)[nH]1)C1CCCC1 (stereo unspecified),-2%,-4,10µM*,-2%,-17%,-2%
CCCOC(=O)/C(=C\C=C\c1ccccc1)NC(=O)c1ccccc1,-13%,-1,2.5µM*,22%,i,10%
Cc1ccc(CN2CCN(C(=O)c3cccc4ccccc34)CC2)cc1,5%,-11,4µM*,12%,-34%,-2%
O=C(Nc1cc(=O)[nH]c2nc(CCc3ccccc3)nn12)c1ccccc1Cl,.,-4,.,.,.,.
CC(C)(c1ccccc1)c1ccc(OCCN2CCOCC2)cc1,12%,-15,?,2%,-35%,9%
CCC(CC)C(=O)Nc1nnc(S(=O)(=O)N2CCCCCC2)s1,6%,-9,7.9µM*,16%,-8%,-3%
CCCCCCn1nc(C(=O)Nc2cccc(S(=O)(=O)NC(C)(C)C)c2)c2ccccc2c1=O,.,-5,.,.,.,.
